Assay outcomes: PubChem, National Center for Advancing Translational Sciences (NCATS)
HT1080 IDH1KD tx: HT-1080 IDH1 knockdown cell toxicity (counter line) | Potency, µM (series often up to 46.1 µM), for the others: top-dose activity, negative = toxicity, most hits filed as cytotoxic | 360,000 tested, 2% active | AID 686971 | HT-1080 IDH1 knockdown viability, ATP luminescence, 48 h;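 further: potency means the concentration at half of the fitted maximal effect; 0% = DMSO wells and -100% = cell-free medium wells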
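Using the IDH1-knockdown HT-1080 line run in the same batch and compound series as the NT line, viability after 48 h at 37 °C was determined by CellTiter-Glo luminescence and expressed as % activity.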
TDP1 cell CPT: DT40-hTDP1 cell growth loss with CPT | chicken DT40 Tdp1-/-;hTDP1 cells + 20 nM CPT, ATP luminescence, 48 h | AID 686979 | Potency, µM (highest dose often 46.2 µM), for inactives: at the highest dose activity change, negative = growth inhibition, hits mostly inhibitors | 420,000 tested, 12% active; further: potency means the concentration at half of the fitted maximal effect; nearly all actives have a fitted effect of over 55% in size
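Cell growth measured by CellTiter-Glo luminescence after a minimum 48 h, 37 C compound exposure with 20 nM CPT in Tdp1-knockout DT40 cells stably expressing hTDP1, seeded 400/well; qHTS titration format.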
TDP1 cell noCPT: qHTS for Inhibitors of human tyrosyl-DNA phosphodiesterase 1 (TDP1): qHTS in cells in absence of CPT. DT40 Tdp1-/- hTDP1 cells, no CPT, ATP luminescence, 48 h. Potency, µM (top dose mostly 46.2 µM), inactives show at the highest dose activity change, negative = growth inhibition, usual class: inhibitors. 420,000 tested, 15% active; further: potency means the concentration at half of the fitted maximal effect; nearly all actives have a fitted effect of over 55% in size
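Chicken DT40 Tdp1-/- cells complemented with human TDP1, screened without camptothecin (DMSO vehicle only), 400 cells/well. Compounds pin-transferred, cells incubated at 37 °C for at least 48 hr. Growth read as ATP-dependent luminescence (CellTiter-Glo, 30 min at RT).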
HT1080-NT tox: kills 2HG-producing HT-1080-NT fibrosarcoma cells | HT-1080-NT fibrosarcoma viability, CellTiter-Glo ATP luminescence, 48 h | Potency, µM (top dose mostly 46.1 µM), for the others: at the top dose activity, negative = less viability, usual class: cytotoxic | 360,000 tested, 1.6% active | AID 686970;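 further: NT is the 2HG producing partner of a matched IDH1 knockdown line; potency means the concentration at half of the fitted maximal effect; 0% = DMSO-treated cells and -100% = media-only wells without cells; nearly all actives have a fitted effect of over 55% in size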
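Viability by CellTiter-Glo luminescence after 48 h compound exposure at 37C of HT-1080-NT cells (750/well, RPMI, 5% FBS). % activity scaled between DMSO wells and medium-only wells, then curve-fitted and categorized by curve class.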
IL-1B inflam inh: inhibitors of inflammasome signaling (IL-1 beta secretion) | activity change, % at 57.5 µM | AID 743279 | THP-1 LPS/ATP IL-1B secretion, AlphaLISA, 16 h; stronger effect = lower value | 360,000 tested, 4.7% active; in the data active means activity change below about -50%; inconclusive means mostly about -30% to -49%
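Secreted IL-1B measured by AlphaLISA bead assay after 16 h compound exposure of THP-1 cells; compounds (final up to 57.5 uM) added 1 h before LPS (250 ng/mL) and ATP (1.25 mM) stimulation; lower signal means less secretion.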
ELG1 repair inh: ELG1-dependent DNA repair inhibition | Potency, µM (top dose mostly 46.1 µM), inactives show top-dose activity change, negative = inhibition, hits mostly inhibitors | HEK293T ELG1-luciferase reporter, luminescence, 16 h; DNA damage induced by 5-fluorouridine | 330,000 tested, 2.3% active; further: potency means the concentration at half of the fitted maximal effect; nearly all actives have a fitted effect of over 55% in size
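Cells (2,000 per well) received 5-fluorouridine plus test compound or DMSO and were incubated 16 hr at 37 °C, 5% CO2. Luciferase activity was read by luminescence 30 min after ONE-Glo addition; signal suppression marked inhibition of damage-induced ELG1 function.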
The depositor's hits bear a star; i = inactive; u = inconclusive; x = no result shown; [ ] = remark or other dose. Sampled rows, rich in hits. Any-hit rate of the full collection: about 19%. Unless noted, the call rests on the fitted dose curve; in most records, active means well fitted curve in the direction sought with a large enough effect; inconclusive means small, poorly fitted or top-dose-only effect, or another doubt; inactive means no such curve, though single readings can be large; an effect the other way counts as inactive or inconclusive. Unless noted, on the % scale 0 is the no-effect control and ±100 the full control effect.

SMILES | HT1080 IDH1KD tx | TDP1 cell CPT | TDP1 cell noCPT | HT1080-NT tox | IL-1B inflam inh | ELG1 repair inh
CCc1ccccc1NC(=O)c1ccc(-c2csc(C)n2)cc1 | -8.8% | -7.0% | 0.1% | -8.7% | -9.3 | u
CCOc1ccc(N(CC(=O)NC2CCCCC2C)S(=O)(=O)c2c(C)noc2C)cc1 (stereo not drawn) | 10.0% | u | -1.8% | 2.5% | 11.8 | -1.1%
CCOC(=O)C1C(C(=O)OCC)C(C)(C)C1N(C)C (stereo not drawn) | 14.7% | 17.4% | 2.5% | 4.3% | -0.1 | x
CC1(C(=O)NCCC(F)(F)F)Cc2c(-c3cccc(C(F)(F)F)c3)ccnc2O1 (stereo not drawn) | 5.8µM* | 4.61µM* | 3.26µM* | 20.6µM* | 0.0 | x
Cc1ccc(-c2nc(NC(=O)CSc3cc(C)c4ccccc4n3)ns2)cc1 | 13.9% | 13µM* | 16.4µM* | 3.4% | 51.1 | 9.3%
COc1ccc(S(=O)(=O)N2CCN(C/C=C/c3ccccc3)CC2)cc1NC(C)=O | 1.6% | -25.2% | -8.1% | 10.2% | -18.6 | u
OC(CN1CCN(C(c2ccccc2)c2ccccc2)CC1)c1ccccc1 (stereo not drawn) | 7.0% | u | u | -0.4% | 0.0 | -0.2%
Cc1ccc(Oc2nnc(-c3cccs3)c3ccccc23)cc1 | 27.7% | u | 18.4µM* | 20.7% | 17.8 | 13.7%
O=C1c2ccccc2NC(c2ccc([N+](=O)[O-])cc2)N1O (stereo not drawn) | -24.8% | 20.6µM* | 18.4µM* | -7.8% | 19.8 | u
COc1ccccc1C(=O)NCC(=O)N1CC=C(c2ccccc2)CC1 | 0.2% | u | u | -9.3% | -10.0 | u
CCc1c(C#N)c(SCCC(=O)Nc2cccc(OC)c2)nc2c1C(=O)CC(C)(C)C2 | -11.2% | u | 16.4µM* | -4.3% | 0.0 | -15.2%
CC(C)(C)OC(=O)C[C@H]1C/C=C\C[C@H](CC(=O)N[C@@H](CO)Cc2ccccc2)C(=O)N[C@H](C(C)(C)C)COC1=O | 0.2% | u | u | 1.8% | -21.9 | -13.4%
CCc1cccc(NC(=O)[C@@H]2CCCN2C2=NS(=O)(=O)c3ccccc32)c1 | 5.1% | 1.4% | 8.8% | 3.0% | 35.5 | 13.1%
COc1ccccc1N1CCN(C(c2cccs2)C(C)NC(=O)c2ccco2)CC1 (stereo not drawn) | 9.0% | u | u | 10.9% | 2.8 | u
Cc1ccc(C)c2[nH]c(=O)c(CN(Cc3ccc4c(c3)OCO4)Cc3nnnn3Cc3ccco3)cc12 | -28.7% | u | u | u | -60.2* | u
Cc1ccc(N=Nc2ccc(C)cc2NC(=O)Nc2ccccc2F)cc1 | 5.4% | u | 20.6µM* | -0.6% | 7.3 | 22.0%
O=C(O)c1ccc2nc(-c3ccccc3)c(-c3ccccc3)nc2c1 | 9.3% | 17.1% | 15.6% | 4.2% | 26.9 | u
Cc1ccc(C)c(NC(=O)CSc2nc3c([nH]c4ccccc43)c(=O)n2-c2ccc(F)cc2)c1 | x | 14.6µM* | 13µM* | x | x | x
Cc1ccc(N/C(N)=N/c2nc3c(c(=O)[nH]2)CCCC3)c(C)c1 | 4.6% | 13µM* | 11.6µM* | 2.3% | -20.0 | 10.9%
Cc1cccc(/C=N/Nc2cc(N3CCOCC3)nc(N3CCOCC3)n2)c1 | u | 3.26µM* | 16.4µM* | u | -78.4* | 7.31µM*
COC[C@@H]1CCCN1c1ccc2c(c1)O[C@@H](COCc1ccccc1)CN([C@@H](C)c1ccccc1)S2(=O)=O | -1.1% | 9.2µM* | 11.6µM* | -2.4% | 41.3 | x
COc1ccc(NC(=O)Cn2c(=O)n(CC3CCCO3)c(=O)c3cc(OC)c(OC)cc32)cc1OC (stereo not drawn) | 0.5% | 5.4% | 1.7% | -4.7% | -10.4 | u
CC(=O)NC(c1ccc(F)c(F)c1)c1nc(-c2cccs2)cs1 (stereo not drawn) | 18.8% | -16.1% | -7.3% | u | -16.5 | x
Cc1noc(C)c1S(=O)(=O)N(C)C[C@H]1Oc2c(NC(=O)Nc3ccccc3)cccc2C(=O)N([C@H](C)CO)C[C@@H]1C | 0.4% | -16.0% | -16.8% | 0.7% | -3.6 | 11.6%
N#Cc1c(-c2ccccc2F)cc(C2CC2)nc1SCC(=O)c1cccs1 | 0.5% | 18.4µM* | 18.4µM* | 19.5% | i | -19.5%
SMILES | HT1080 IDH1KD tx | TDP1 cell CPT | TDP1 cell noCPT | HT1080-NT tox | IL-1B inflam inh | ELG1 repair inh
O=C(CSc1nc2scc(-c3cccs3)c2c(=O)n1CCc1ccccc1)N1CCCC1 | 21.6% | -0.6% | -25.4% | 2.2% | 6.8 | x
Cc1ccc(C(=O)Nc2cccc(C(F)(F)F)c2)cc1NC(=O)c1nccnc1N | -7.4% | -14.9% | -7.0% | 0.8% | 73.8 | u
COc1cc(CNC(=O)c2ccc3c(c2)S(=O)(=O)c2ccccc2C3=O)cc(OC)c1 | 2.5% | u | u | 2.6% | -15.0 | x
C=CCn1c(=S)[nH]c2scc(-c3ccc(C)o3)c2c1=O | 16.4µM* | u | 10.3µM* | 13µM* | 46.1 | u
CCNC(=O)C1CCN(S(=O)(=O)c2ccc(F)cc2)CC1 | 5.5% | u | 18.4µM* | 8.2% | 2.1 | 1.3%
CCOc1ccc(-c2c(C#N)c(N)nc3sc(C(=O)c4ccccc4)c(N)c23)cc1 | -0.7% | u | -21.9% | -5.2% | 83.2 | 2.7%
COC(=O)COc1cccc2c(=O)n(CC(=O)Nc3ccc4c(c3)OCCO4)ccc12 | u | -14.9% | -13.3% | -4.9% | -50.1* | 0.0%
O=C(NCC(=O)N(c1ccccc1)C(C(=O)NC1CCCCC1)c1cccnc1)c1ccco1 (stereo not drawn) | 15.6% | 17.2% | -0.2% | 13.8% | 17.3 | -3.7%
O=C(C[C@H]1C=C[C@@H](NS(=O)(=O)c2ccccc2)[C@@H](CO)O1)NCc1ccc(Cl)c(Cl)c1 | -6.4% | u | 18.4µM* | -13.8% | -10.1 | x
CCS(=O)(=O)c1ccccc1C(=O)Nc1ccc(-c2nc3ccccc3s2)cc1 | x | u | 14.6µM* | x | x | x
Cc1ncc2c(c1CNC(=O)c1ccc3c(c1)OCO3)CCN(C(=O)c1cn3ccccc3n1)C2 | x | 16.7%[9.04 µM] | -15.0% | x | x | x
COc1ccc(CCNC(=O)CCc2ccccc2)cc1OC | 3.6% | 3.3% | -26.4% | 20.1% | x | x
O=C(NNC(=O)c1ccccc1Cl)c1cccnc1 | 5.7% | 4.4% | -7.4% | 2.5% | 9.3 | u
CC(C)(CNC(=O)CO/N=C1/C=C2CCC3C(C(O)C[C@@]4(C)C3CC[C@]4(O)C(=O)CO)[C@@]2(C)CC1)C(O)C(=O)O (stereo partly drawn) | u | -8.7% | -20.1% | 18.5% | u | 18.9%
CC(=O)Nc1ccc(S(=O)(=O)NCCSCc2ccc(Cl)cc2Cl)cc1 | u | u | 18.4µM* | -26.3% | -56.5* | u
O=C(COc1cccc2c1CCN(Cc1ccc(Cl)cc1)C2=O)N1CCOCC1 | -22.6% | u | u | -0.1% | u | 11.6µM*
COc1ccc(C2=NOC(Cn3nc(-c4ccccc4)cc3C(=O)NCc3ccco3)C2)cc1 (stereo not drawn) | 5.5% | u | -0.2% | 17.1% | 22.2 | -29.3%
CCOC(=O)C1CCN(C(=O)COc2ccc(Br)cc2)CC1 | 3.6% | -18.6% | -9.1% | 4.3% | 18.8 | -5.5%
